Laboratory results from the supplement of paper PMC11865577.
Structures can show the parent of a compound that is named as a salt.

These molecules were tested on hsa-mir-374a loop (assay: normalised indicator fluorescence (fraction of RNA + indicator signal without compound); higher = less displacement of indicator (weaker competition)). Settings: compound concentration: 5 uM; 30 min; indicator: TO-PRO-1 0.1 uM; RNA concentration: 0.1 uM.
Outline: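 Displacement screen in 96-well plates: TO-PRO-1 or TO-PRO-3 indicator with RNA in 20 mM phosphate pH 7.0, 20 mM NaCl, 80 mM KCl. Each compound was added as 0.25 μL of 1 mM DMSO stock (about 5 uM final), and fluorescence was read after 30 min on an Infinite 200 PRO (excitation 485 or 620 nm). Values are indicator fluorescence after subtracting the buffer-plus-indicator blank, divided by the no-compound RNA-plus-indicator signal. Each is the mean of two independent experiments.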
`CC(=O)Oc1c(C)c(C)c2c(c1C)CCC(C)(CCC[C@H](C)CCC[C@H](C)CCCC(C)C)O2` (stereo not given in full) [Vitamin E Acetate] showed a normalised indicator fluorescence of 1.01. `COc1nccnc1NS(=O)(=O)c1ccc(NC(=O)/C=C/c2ccc([N+](=O)[O-])s2)cc1` [Necrosulfonamide] showed a normalised indicator fluorescence of 1.05. Work on `CN(NC(=O)CC(=O)NN(C)C(=S)c1ccccc1)C(=S)c1ccccc1` [Elesclomol] yielded a normalised indicator fluorescence of 1.09. `O=c1ccc2ccc(O)cc2o1` [7-Hydroxycoumarin] gave a normalised indicator fluorescence of 1.07. Molecule `O=C(O)/C=C/c1ccc(Cn2ccnc2)cc1` [Ozagrel hydrochloride] has a normalised indicator fluorescence of 1.07. `Fc1ccc(-c2nc3n(c2-c2ccncc2)CCS3)cc1` was tested, and the normalised indicator fluorescence was 1.09. `O=[N+]([O-])c1ccc(-c2nc(-c3ccc(F)cc3)c(-c3ccncc3)[nH]2)cc1` showed a normalised indicator fluorescence of 1.59. Molecule `OC[C@H]1O[C@@H](Oc2ccc(O)cc2)[C@H](O)[C@@H](O)[C@@H]1O` [Arbutin] has a normalised indicator fluorescence of 1.13. With `COc1ccc(O)cc1` [4-Methoxyphenol] the normalised indicator fluorescence was 1.19. For `CCNC(=O)c1noc(-c2cc(C(C)C)c(O)cc2O)c1-c1ccc(CN2CCOCC2)cc1` [Luminespib], the normalised indicator fluorescence was 1.04. Work on `O=c1cc(-c2ccc(O)cc2)oc2cc(O)cc(O)c12` [Apigenin] yielded a normalised indicator fluorescence of 1.05. With `O=C1O[C@H]([C@@H](O)CO)C(O)=C1O` [L(+)-Ascorbic acid] the normalised indicator fluorescence was 1.05. Molecule `O=c1ncn2nc(Sc3ccc(F)cc3F)ccc2c1-c1c(Cl)cccc1Cl` [Neflamapimod] has a normalised indicator fluorescence of 1.07. Work on `Cc1cccc(CC(=O)N2CCc3c2ccc(-c2cn(C)c4ncnc(N)c24)c3F)n1` yielded a normalised indicator fluorescence of 1.14. `CC(=O)O[C@H]1C[C@@]2(C)[C@@H](C[C@@H](O)[C@H]3[C@@]4(C)CC[C@@H](O)[C@@H](C)[C@@H]4CC[C@@]32C)/C1=C(\CCC=C(C)C)C(=O)O` [Sodium fusidate] showed a normalised indicator fluorescence of 1.09. With `CC(=O)CCCCn1c(=O)c2c(ncn2C)n(C)c1=O` [Pentoxifylline] the normalised indicator fluorescence was 1.04. `Cc1c(C)c2c(c(C)c1O)CC[C@@](C)(CCC[C@H](C)CCC[C@H](C)CCCC(C)C)O2` [Vitamin E] gave a normalised indicator fluorescence of 1.05. `O=C(NC(Cc1cc(=O)[nH]c2ccccc12)C(=O)O)c1ccc(Cl)cc1` (stereo not given) [Rebamipide] was tested, and the normalised indicator fluorescence was 1.1. Molecule `NC(=O)c1ccc(N(C(N)=O)c2c(F)cccc2F)nc1-c1ccc(F)cc1F` has a normalised indicator fluorescence of 1.15. `CC(C)OC(=O)CCC/C=C\C[C@@H]1[C@@H](CC[C@@H](O)CCc2ccccc2)[C@H](O)C[C@@H]1O` [Latanoprost] showed a normalised indicator fluorescence of 1.01. With `CCCC(C(=O)OCCN(CC)CC)(c1ccccc1)c1ccccc1` [Proadifen hydrochloride] the normalised indicator fluorescence was 1.16. Molecule `COC1=C2C[C@@H](C)C[C@H](OC)[C@H](O)[C@@H](C)/C=C(\C)[C@H](OC(N)=O)[C@@H](OC)/C=C\C=C(/C)C(=O)NC(=CC1=O)C2=O` [Geldanamycin] has a normalised indicator fluorescence of 1.11. With `COc1ccc(C(=C2C(=O)Nc3ccccc32)c2ccc(OC)cc2)cc1` the normalised indicator fluorescence was 1.08. For `O=C1C[C@@H](c2ccc(O)cc2)Oc2cc(O)cc(O)c21` [Naringenin], the normalised indicator fluorescence was 1.17. With `[I-].[K+]` [Potassium iodide] the normalised indicator fluorescence was 1.21. `CO[C@H]1/C=C/O[C@@]2(C)Oc3c(C)c(O)c4c(c3C2=O)C2=NC3(CCN(CC(C)C)CC3)NC2=C(NC(=O)/C(C)=C\C=C\[C@H](C)[C@H](O)[C@@H](C)[C@@H](O)[C@@H](C)[C@H](OC(C)=O)[C@@H]1C)C4=O` [Rifabutin] was tested, and the normalised indicator fluorescence was 1.34. For `O=C(O)/C=C/c1ccc(Cn2ccnc2)cc1` [Ozagrel], the normalised indicator fluorescence was 1.12. Work on `CC1(C)OC(=O)C=C[C@]2(C)[C@H]3CC[C@@]4(C)[C@H](c5ccoc5)OC(=O)[C@H]5O[C@]54[C@]3(C)C(=O)C[C@@H]12` [Obacunone] yielded a normalised indicator fluorescence of 1.11. In the case of `NNC(=O)c1ccncc1` [Isoniazid], the normalised indicator fluorescence is reported as 1.01. Molecule `CC1=NN(c2ccccc2)C(=O)C1` [Edaravone] has a normalised indicator fluorescence of 1.06. With `CC(C)(O)[C@@H]1CC[C@](C)([C@H]2[C@@H](O)C[C@@]3(C)[C@@H]4C[C@H](O)[C@H]5C(C)(C)[C@@H](O[C@@H]6OC[C@@H](O)[C@H](O)[C@H]6O[C@@H]6O[C@H](CO)[C@@H](O)[C@H](O)[C@H]6O)CC[C@@]56C[C@@]46CC[C@]23C)O1` [Astragaloside III] the normalised indicator fluorescence was 1.04. For `O=C(Nc1ccc2[nH]nc(-c3ccncc3)c2c1)[C@@H]1CCN(CC(=O)N2CCN(c3ccc(-c4ncccn4)cc3)CC2)C1`, the normalised indicator fluorescence was 1.09. For `O=C(COc1ccc(Cl)cc1)NC1CCC(NC(=O)COc2ccc(Cl)cc2)CC1` (stereo not given), the normalised indicator fluorescence was 1.07. For `Oc1cc(O)c2c(c1)O[C@H](c1ccc(O)c(O)c1)[C@@H](O)C2` [Cianidanol], the normalised indicator fluorescence was 1.26. For `C[C@@H]1O[C@@H](O[C@@H]2[C@@H](O)[C@H](OCCc3ccc(O)c(O)c3)O[C@H](CO)[C@H]2OC(=O)/C=C/c2ccc(O)c(O)c2)[C@H](O)[C@H](O)[C@H]1O` [Verbascoside], the normalised indicator fluorescence was 1.46.
